# HT1080-NT tox – kills 2HG-producing HT-1080-NT fibrosarcoma cells. actives 1.6% (n = 360,000). HT-1080-NT fibrosarcoma viability, CellTiter-Glo ATP luminescence, 48 h. Potency, µM (top dose mostly 46.1 µM), for inactives: top-dose activity, negative = less viability, hits mostly cytotoxic;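 note: NT is the 2HG producing partner of a matched IDH1 knockdown line; potency is the fitted concentration of half-maximal effect; 0% = DMSO-treated cells and -100% = media-only wells without cells; nearly all actives have a fitted effect of over 55% in size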
#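 HT-1080-NT; 750 cells/well; 5% FBS RPMI; 48 h compound, 37 degrees C; CellTiter-Glo luminescence; curve fitting and curve-class assignment.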
# IL1B secr inh – inhibitors of inflammasome signaling (IL-1 beta secretion); activity change, % at 57.5 µM; THP-1 LPS/ATP IL-1B secretion, AlphaLISA, 16 h; hits give low values; actives 4.7% (n = 360,000); in the data active = activity change below about -50%; inconclusive = mostly about -30% to -49%
#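 THP-1 cells pretreated 1 hr with compounds (up to 57.5 uM final), then stimulated with LPS (250 ng/mL final) plus ATP (1.25 mM final); secreted IL-1B measured by AlphaLISA after 16 hr, decreased signal indicating inhibition.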
# HT1080 IDH1KD tx – HT-1080 IDH1 knockdown cell toxicity (counter line); Potency, µM (top dose mostly 46.1 µM), for inactives: at the top dose activity, negative = toxicity, hits mostly cytotoxic; AID 686971; actives 2% (n = 360,000); HT-1080 IDH1 knockdown viability, ATP luminescence, 48 h;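 note: potency is the fitted concentration of half-maximal effect; 0% = DMSO wells and -100% = cell-free medium wells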
#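 Viability of IDH1-knockdown HT-1080 fibrosarcoma cells was assessed by CellTiter-Glo after 48 h at 37 °C with titrated compound; concentration-effect curves were classified by fit quality and response size.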
# TDP1 cell noCPT – qHTS for Inhibitors of human tyrosyl-DNA phosphodiesterase 1 (TDP1): qHTS in cells in absence of CPT; DT40 Tdp1-/- hTDP1 cells, no CPT, ATP luminescence, 48 h; Potency, µM (doses to about 46.2 µM), for inactives: top-dose activity change, negative = growth inhibition, actives largely listed as inhibitors; actives 15% (n = 420,000); AID 686978, 2013; note: potency is the fitted concentration of half-maximal effect; nearly all actives have a fitted effect of over 55% in size
#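 Luminescent ATP content (CellTiter-Glo) served as the growth readout. Knockout chicken DT40 cells expressing human TDP1 were exposed to compounds without camptothecin for a minimum 48 hr at 37 °C.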
# ELG1 repair inh – inhibitors of ELG1-dependent DNA repair in HEK293T cells; HEK293T ELG1-luciferase reporter, luminescence, 16 h; DNA damage induced by 5-fluorouridine; Potency, µM (doses to about 46.1 µM), without a hit: at the highest dose activity change, negative = inhibition, actives largely listed as inhibitors; actives 2.3% (n = 330,000); note: potency is the fitted concentration of half-maximal effect; nearly all actives have a fitted effect of over 55% in size
#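 Step one: seed 2,000 cells per well. Step two: pin-transfer compound or DMSO alongside 5-fluorouridine. Step three: incubate 16 hr, 37 °C, 5% CO2. Step four: add ONE-Glo, wait 30 min, read luminescence.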
# TDP1 cell CPT – DT40-hTDP1 cell growth loss with CPT; chicken DT40 Tdp1-/-;hTDP1 cells + 20 nM CPT, ATP luminescence, 48 h; actives 12% (n = 420,000); AID 686979; Potency, µM (titrated, usually from 46.2 µM), inactives show top-dose activity change, negative = growth inhibition, usual class: inhibitors; note: potency is the fitted concentration of half-maximal effect; nearly all actives have a fitted effect of over 55% in size
#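 Cell growth measured by CellTiter-Glo luminescence after a minimum 48 h, 37 C compound exposure with 20 nM CPT in Tdp1-knockout DT40 cells stably expressing hTDP1, seeded 400/well; qHTS titration format.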
# Active calls of the source: *; ? = inconclusive; nt = not tested or not shown; [ ] = another dose, or the depositor's remark. This is a sample that favours compounds with a hit; in the whole collection about 19% have one here. Unless noted, calls come from the whole dose curve; as a rule, active = well fitted curve in the direction sought with a large enough effect; inconclusive = small, poorly fitted or top-dose-only effect, or another doubt; inactive = no such curve, though single readings can be large; an effect the other way counts as inactive or inconclusive. Unless noted, % is set by controls: 0 for no effect and ±100 for the full control effect.
SMILES,HT1080-NT tox,IL1B secr inh,HT1080 IDH1KD tx,TDP1 cell noCPT,ELG1 repair inh,TDP1 cell CPT
CC1=CC2(C)NC(=O)C(C)C12 (configuration not stated),2%,16,5%,8%,nt,4%
COc1ccc(NC(=O)c2c(C)oc3ccc(O)c(CN4CCN(Cc5ccccc5)CC4)c23)cc1Cl,nt,nt,nt,15µM*,nt,18µM*
Clc1ccc(-c2nc3c4ccccc4ccn3c2Cc2ccccc2)cc1,-16%,44,0%,10µM*,nt,16µM*
CCN(CC)c1cc(C)c2cc(NC(=O)c3ccccc3F)ccc2n1,-11%,-57*,-23%,29µM*,7%,21µM*
O=S(=O)(NCCC1=CCCCC1)c1cccc(S(=O)(=O)N2CCOCC2)c1,-26%,32,?,5.8µM*,?,5.2µM*
CNc1ccccc1C(=O)OC(C)C(=O)Nc1ccc(Cl)cn1 (configuration not stated),0%,-75*,4%,?,?,?
C=CCOc1ccc(C2c3c(oc4ccccc4c3=O)C(=O)N2CCCN2CCOCC2)cc1 (configuration not stated),0%[9.24 µM],-3,-4%,-24%,28%,-24%
O=C(NCc1ccncc1)C1CCCN(S(=O)(=O)c2cc(Cl)ccc2Cl)C1 (configuration not stated),-20%,0,-2%,16µM*,?,?
C[C@H]1CN([C@@H](C)CO)S(=O)(=O)c2ccc(C#CC(C)(C)O)cc2O[C@H]1CN(C)Cc1ccccc1,-13%,-27,-8%,23µM*,nt,18µM*
CSc1ccccc1CNc1nc(NCC2CC2)nc2ccsc12,18µM*,-106*,21µM*,21µM*,nt,15µM*
COC(=O)c1ccc(Nc2ncnc3c2cnn3-c2ccccc2)cc1,nt,nt,nt,-7%,nt,-2%
Cc1ccccc1NC(=O)CN(c1ccc(Cl)cc1Cl)S(=O)(=O)c1ccccc1,nt,nt,nt,?,nt,18µM*
Cc1ccccc1OCC(=O)Nc1sc2c(c1C(=O)OC(C)C)CCCC2,nt,nt,nt,-6%,nt,-2%
CCc1nc2ccccc2n2c(-c3ccccc3)c3c(=O)n(C)c(=O)n(C)c3c12,nt,nt,nt,21µM*,nt,15µM*
COc1ccc(NC(=O)Cn2nnc(-c3ccccc3NS(=O)(=O)c3ccc(OC)cc3)n2)cc1,-21%,40,?,?,?,?
Cc1cc(Br)ccc1NC(=O)c1sc2ncnc(N3CCN(c4ccccn4)CC3)c2c1C,12%,-77*,8%,2.6µM*,?,10µM*
Cc1cc(-c2ccc(C)c(S(=O)(=O)Nc3cccc(C)n3)c2)on1,nt,nt,nt,?,nt,3%
COc1ccc(CCNC(=O)C2CC(c3ccc([N+](=O)[O-])cc3)=NO2)cc1 (configuration not stated),14%,21,9%,?,?,6.5µM*
COc1ccc(OC)c(S(=O)(=O)NCc2cccnc2)c1,15%,18,10%,-5%,3%,-1%
O=[N+]([O-])c1ccccc1Oc1ccc(S(=O)(=O)N2CCOCC2)cc1,-3%[9.24 µM],0,0%,21µM*,-20%,?
CSc1ncc(F)c(N(CCO)CCO)n1,-2%,0,-3%,-25%,?,-3%
CC(C)=CCC[C@H](C)C[C@@H]1Cc2[nH]c(=S)[nH]c(=O)c2[C@@H](c2ccc(F)cc2)O1,-22%,86,-26%,26µM*,nt,?
COc1ccccc1Nc1ncc2c(n1)CCN(Cc1ccc(C)s1)C2,nt,nt,nt,-10%,nt,-6%
Cc1ccc(C(=O)N2CCc3cc(CNC(=O)c4ccccc4F)ccc32)cc1,nt,nt,nt,21µM*,nt,?
CC(C)NC(=O)C1(C)Cc2c(-c3ccc(N(C)C)cc3)ccnc2O1 (configuration not stated),-4%,8,-2%,4.1µM*,nt,4.1µM*
SMILES,HT1080-NT tox,IL1B secr inh,HT1080 IDH1KD tx,TDP1 cell noCPT,ELG1 repair inh,TDP1 cell CPT
COc1ccc(Br)cc1C=NNS(=O)(=O)c1ccc(C)cc1,?,73,?,7.3µM*,nt,?
O=C(O)c1ccccc1C(=O)NCc1ccc2c(c1)OCO2,-3%,19,-4%,-3%,24%,-3%
CC1=CCC2C(=O)N(c3cccc(C(=O)Nc4ccc(Cl)cc4)c3)C(=O)C2C1 (configuration not stated),-5%,-80*,-17%,0%,-12%,-9%
COc1ccc(OCc2ccc(-c3nc(C#N)c(N4CCC(C)CC4)o3)o2)cc1,nt,nt,nt,23µM*,nt,?
O=C(Oc1ccccc1)N1CCC2(CC1)CCN(c1ccncc1)CC2,nt,nt,nt,15µM*,nt,15µM*
COc1ccccc1-c1cc(C(=O)N/N=C/c2ccc(C)o2)c2ccccc2n1,-11%,44,?,?,?,?
Cc1cc(Nc2cccc(Cl)c2)nc(NCc2ccccc2)n1,?,-20,?,3.7µM*,-11%,5.8µM*
COc1ccc(C(O)c2ncc(-c3cccc(F)c3)[nH]2)cc1F (configuration not stated),-2%,-14,0%,?,nt,?
CCOc1ccccc1NC(=O)COC(=O)COc1c(Cl)cc(Cl)c2ccc(C)nc12,-12%,15,-8%,0%,nt,-17%
COc1ccc(OC)c2c1sc(=NC(=O)c1cccc(N3C(=O)CCC3=O)c1)n2C,0%,21,6%,?,?,-10%
Cc1cc([N+](=O)[O-])ccc1NC(=O)c1cccc(NC(=O)C(C)C)c1,-4%,-25,-2%,23µM*,?,?
COc1ccc(OC)c(CCNC(=O)Cn2sc3nc(C)cc(C)c3c2=O)c1,nt,nt,nt,nt,-3%,nt
C=CCOc1ccc(Br)cc1CNCCO,22%,-55*,13%,-21%,13%,-4%

# Source: PubChem
